Results as given in ChEMBL document CHEMBL3988442, “University of Dundee, Small-Polar-MMV Screening Library” (2021).
About 13,000 (27%) of roughly 48,000 compounds showed an effect of 50% or more. This is one part of the list.

test system: Wolbachia pipientis; assay: Anti-Wolbachia Cell-Based Screen; type: functional; parameters: scale not given: in the data most compounds retested in dose-response had high values; details: 5 µM

Row | Structure (SMILES) | Percent Effect
1 | Cc1cccc(CN2CCc3c(COCC(=O)N(C)C)nn(C)c3C2)n1.O=C(O)C(F)(F)F.O=C(O)C(F)(F)F | 1.951%
2 | CCOCC1CN(C(=O)c2ccsc2)Cc2nn(C)cc21 (configuration not stated) | -7.597%
3 | COc1ccc(OC)c(S(=O)(=O)NCC2(OC)CCSC2)c1 (configuration not stated) | -19.77%
4 | COc1c(CNCCC(=O)NC2CCCC2)c(C(C)C)nn1C | 98.08%
5 | COC(=O)C(C)(C)NC(=O)C1CC(=O)N(C2CCCC2)C1 (configuration not stated) | 4.73%
6 | COc1ccc(CN2CC(O)CN(C(=O)OCC(C)(C)C)CC2=O)cc1 (configuration not stated) | 112.6%
7 | O=C(CN1CCCc2c(F)cc(Br)cc21)N1CCN(C(=O)C2CC2)CC1 | 3.977%
8 | CN(C)S(=O)(=O)c1ccc(CNC(=O)C2CC2)cc1 | 8.545%
9 | O=C(c1cccnc1-c1ccc2c(c1)OCCO2)N1CCCC1 | -9.168%
10 | CC(C)c1noc(-c2ccc(N(C)C3CCOCC3)nc2)n1 | 4.725%
11 | CN(Cc1ccco1)C(=O)C1=NN(C)C(=O)CC1 | 140.7%
12 | O=C(O)c1cccnc1CN1CCCC1CCc1ccccc1 (configuration not stated) | 101.7%
13 | COc1ncnc2c1CCN(Cc1nccs1)CC2.O=C(O)C(F)(F)F | 2.06%
14 | COc1cccc2c1OCC(C(=O)N(C)CCCc1cnn(C)c1)C2 (configuration not stated) | -4.921%
15 | CS(=O)(=O)N1CCCCCC1C1CCN(c2ncccn2)CC1 (configuration not stated) | -4.856%
16 | CSc1nccc(N2CCC(=O)N(CC3CC3)C(C(C)C)C2)n1 (configuration not stated) | 8.272%
17 | O=C(Nc1cnn(CC(=O)N2CCCCO2)c1)c1ccsc1 | 8.582%
18 | CN(C)c1cc(C(=O)NCC2(c3ccc(F)cc3)CC2)ccn1 | -8.141%
19 | CC(=O)NCCC1CCCCN1S(=O)(=O)c1cccc(F)c1 (configuration not stated) | 85.51%
20 | O=C(Cc1ccon1)N(CCC(F)(F)F)C1CCCC1 | -15%
21 | Cc1cccc(NC(=O)N2CCCn3cnc(CN4CCCC4)c3C2)c1.O=C(O)C(F)(F)F | -10.04%
22 | Cc1ccsc1CNC(=O)CC1CN(C(=O)OC(C)(C)C)C1 | -25.18%
23 | CN(Cc1cc(-c2ccncc2)no1)C(=O)[C@@H]1CSCN1C | 2.417%
24 | O=C(NCc1cccnc1OCC(F)(F)F)N1CCOCC1 | -14.27%
25 | CN(C)c1ncccc1CNC(=O)c1csc(Br)c1 | -2.901%
26 | O=C(c1ccc2[nH]ccc2c1)N1Cc2nc(CN3CCCC3)oc2C1 | -7.855%

Row | Structure (SMILES) | Percent Effect
27 | Cc1cc(C)n(CC2CCCN2C(=O)Cc2c(C)noc2C)n1 (configuration not stated) | 2.87%
28 | Cc1cc(C)n(CC2CCCCN2CC(=O)Nc2cccnc2)n1 (configuration not stated) | -5.388%
29 | CN(C)C(=O)N1CCC[C@]2(C(=O)N(C)C)CN(c3ccccn3)C[C@@H]2C1.O=C(O)C(F)(F)F | 123.8%
30 | CCN1CCC2(CC1)C(=O)N(c1ccc(C)nc1)CCN2CC(C)C.O=C(O)C(F)(F)F | -13.38%
31 | CC(Cn1cccn1)NCc1nc(-c2cccc(Cl)c2)no1 (configuration not stated) | -1.118%
32 | O=C(O)c1cc2n(n1)CCCN(C(=O)CCc1c[nH]c3ccccc13)C2 | -8.48%
33 | CNC(=O)c1ccc(S(=O)(=O)NCCc2ccccn2)cc1 | -1.31%
34 | C1CCC(c2nc3c(c(N4CC(N5CCOCC5)C4)n2)CCNCC3)C1 | -4.65%
35 | CCCc1nnc(SCC(=O)Nc2cc(C(C)(C)C)nn2C)[nH]1 | 5.759%
36 | Cc1cc(S(=O)(=O)N2CCC(N3CCC(O)C3)CC2)c(Cl)cc1Cl (configuration not stated) | -12.47%
37 | O=C(NC[C@@H]1CCCN1)c1cc(COc2cccc(C(F)(F)F)c2)[nH]n1 | 1.903%
38 | CCN(CC1CCOC1)C(=O)c1cccnc1N1CCOCC1 (configuration not stated) | -1.739%
39 | CCOc1ncccc1CNCc1c(C)nn(C)c1N(C)C | 97%
40 | O=C(CCNC(=O)c1sccc1-c1ccccc1)NC1CCS(=O)(=O)C1 (configuration not stated) | 26.53%
41 | O=C(CCc1ccccc1)NCC1CCN(Cc2ccsc2)CC1 | 3.98%
42 | Cn1cc(C(=O)N2CCN(c3ccc(F)cc3)CC2)ccc1=O | 27.16%
43 | O=C(Cc1ccc(F)cc1)NS(=O)(=O)c1ccc(F)c(F)c1 | -8.123%
44 | Cc1cc(C)c(CNC(=O)NCc2nnc3n2CCCC3)c(=O)[nH]1 | -2.933%
45 | c1cn2c(n1)CNCC(COCC1CC1)C2 (configuration not stated) | -6.113%
46 | CSc1nc(N)cc(N2C[C@@H]3CC[C@H](C2)N(CC2CC2)C3=O)n1 | 1.257%
47 | Cc1occc1C(=O)N1C[C@H](Oc2ccccn2)[C@H]2OCCC[C@H]21.O=C(O)C(F)(F)F | -5.077%
48 | CCS(=O)(=O)N1CCCC(n2nnn(-c3ccccc3)c2=O)C1 (configuration not stated) | 133%
49 | NC(=O)CN1C(=O)CO[C@H]2CN(Cc3ccccc3)C[C@H]21 | -7.855%
50 | COc1ccccc1CN(C)Cc1ccnc(C2CCCO2)n1 (configuration not stated) | 134%
51 | COc1cc(CC2CC(c3ccc4c(c3)OCO4)=NO2)cc2c1OCO2 (configuration not stated) | 92.75%
52 | CCc1nc(NC(=O)NCCc2scnc2C)nn1C | 3.208%

Row | Structure (SMILES) | Percent Effect
53 | CC(C)c1nnc(NC(=O)NCc2ccnc(N(C)C)c2)s1 | -3.838%
54 | CCOc1cccc2c1OCC(C(=O)NS(=O)(=O)c1cncc(Br)c1)=C2 | 125.8%
55 | c1cnc(N2CCCC(c3csc(Nc4cnccn4)n3)C2)nc1 (configuration not stated) | 106%
56 | Cc1nc([C@H]2C[C@H]3CN(C(=O)c4ccoc4C)CC[C@@H]3O2)no1 | -4.157%
57 | Cc1cnc(C)c(N2CCN(CCCc3[nH]nc(C)c3C)CC2)n1 | 13.39%
58 | COc1ccc(CCNC(=O)NCc2cccc(C(N)=O)c2)cc1OC | 9.819%
59 | CSC(C)CCN1CCC(n2cc(C3CCCCC3)nn2)CC1 (configuration not stated) | -13.53%
60 | CCc1ccc(C2CC(=O)Nc3n[nH]cc32)o1 (configuration not stated) | 13.18%
61 | Cc1c(C(=O)O)sc2nc(C(F)(F)F)ccc12 | -2.496%
62 | Cc1nncn1CCNC(=O)C(C)(C)c1cccc(Cl)c1 | -9.762%
63 | Cn1nc2c(cc1=O)CN(CC1CCCCO1)CC2 (configuration not stated) | 1.26%
64 | OCC1(O)CCN(Cc2noc(-c3ccccc3)n2)CC1 | 112.4%
65 | Cc1nc(C)n(CC2CCCN2Cc2nc(-c3cccs3)no2)n1 (configuration not stated) | -9.424%
66 | CNc1nc2c(s1)C(=O)CN(C(=O)NCCc1ccccc1)C2 | 90.96%
67 | O=C(CC1CCCC1)NCCn1ccc(-c2ccncc2)n1 | -13.95%
68 | Cc1cnn(CC(=O)N2CCC(c3ccn4nccc4n3)CC2)c1 | 130%
69 | COc1ccc(-c2n[nH]c(C)c2CC(=O)NCC2CCCO2)cc1 (configuration not stated) | 140.4%
70 | NC(=O)Nc1cccc(C(=O)N(Cc2ccncc2)C2CC2)c1 | 8.655%
71 | CN1CCCN(Cn2nc(-c3ccccc3F)ccc2=O)CC1 | 154.5%
72 | COCc1c(C(=O)N2CCCC(C(=O)c3ccccc3)C2)noc1C (configuration not stated) | 18.29%
73 | CN(C)C(C(=O)N1CC(Oc2ccccc2F)C1)c1ccccc1F (configuration not stated) | -4.147%
74 | CC(C)c1noc(CN2CCN(C(=O)c3ccccc3F)CC2)n1 | 4.935%
75 | Cn1cc(CN2CC[C@@H]3[C@@H](CCC(=O)N3CCC3=CCCCC3)C2)cn1 | -6.139%
76 | Cc1ccc(NC2CCN(C(=O)Cc3cccs3)CC2)nn1 | 103.9%
77 | O=C1N(C2CCOCC2)CCCC12CCN(c1ncccc1Cl)C2 (configuration not stated) | 119%
78 | CCN(Cc1cc(Cl)ccc1OC)Cc1nccn1C | -15.12%

Row | Structure (SMILES) | Percent Effect
79 | COc1ccc(Cl)cc1-n1nc(C2CCCC2)nc1Cn1cnnn1 | -18.77%
80 | O=C(O)C(F)(F)F.O=C(O)C(F)(F)F.c1csc(CN2C[C@@H]3OCCN(CC4CCCO4)[C@@H]3C2)c1 (some centres not stated) | -7.067%
81 | Cc1cc(NC(=O)Nc2ccc3c(ccn3CCN(C)C)c2)n(C)n1 | 0.0592%
82 | CC(NC(=O)N1CCC[C@H]1CO)c1noc(-c2ccccc2)n1 (some centres not stated) | 5.475%
83 | CCN1CC2(CNCCN(C(=O)Nc3ccccc3)C2)CC1=O.O=C(O)C(F)(F)F (configuration not stated) | -17.66%
84 | c1cc(-c2n[nH]cc2-c2ccnc(N3CCCC3)n2)ccn1 | 100.8%
85 | Cc1cccc(C)c1OC1CN(Cc2cnc(-c3ccco3)nc2)C1 | -6.327%
86 | Cc1ccc(C(=O)N2CC[C@@]3(O)CCN(C(=O)N(C)C)C[C@H]3C2)cc1Cl | -5.057%
87 | O=C(O)C(F)(F)F.O=C1CO[C@@H]2CN(CC3CC3)C[C@H]2N1Cc1cccc(F)c1 | 2.959%
88 | CC(CCN(C)C)NC(=O)c1cccc(C(F)(F)F)c1F (configuration not stated) | 5.139%
89 | CS(=O)(=O)N1CC(c2nc[nH]n2)c2cc(C(=O)NC3CCCC3)ccc21 (configuration not stated) | 0.6803%
90 | Cc1cc(C)c(CNC(=O)NCC2CCCO2)c(=O)[nH]1 (configuration not stated) | -10.27%
91 | CCn1ccnc1CNCC(c1ccc(C)s1)N1CCOCC1 (configuration not stated) | 53.4%
92 | O=C1N(c2cccc(Cl)c2)Cc2nc(=O)[nH]n21 | -8.298%
93 | COc1cccc(-c2noc(C3CCN(Cc4cn(C)nc4C)C3)n2)c1 (configuration not stated) | -2.203%
94 | COC(=O)CC1CCN(C(=O)c2ccc(-n3nnnc3C)cc2)CC1 | 129.7%
95 | COCCC(C)NC(=O)N1CCSC(C)(C)C1 (configuration not stated) | -17.32%
96 | O=C(NCc1ccccc1F)N1CCCCC1C1OCCO1 (configuration not stated) | 112.3%
97 | CCCC1CCCN(Cc2csc(-c3cnn(C)c3)n2)CC1 (configuration not stated) | -16.04%
98 | O=C(C1CCOC1)N1C[C@H]2CN(Cc3ccncc3)C(=O)[C@H]2C1.O=C(O)C(F)(F)F (some centres not stated) | 94.79%
99 | COc1ccc(CN2C[C@@H](CN(C)C)[C@@H](CO)C2)cc1CN1CCCC1 | 7.819%
100 | Cc1n[nH]c(C)c1S(=O)(=O)N(C)Cc1nn(C)c(Cl)c1Cl | 0.7109%
101 | CN(C)c1nccc(-c2cnc(N(C)C)[nH]c2=O)n1 | 117.9%
102 | O=C1NCCN(Cc2cccnc2)C1CC(=O)N1CCc2n[nH]cc2C1 (configuration not stated) | -19.58%
